Data as given in PubChem BioAssay (EPA / NIEHS).
Records with an inconclusive call do not appear. Calls of active or inactive are those of the source. How the source made its calls: active means hit-call score of the fitted dose curve at least 0.9, where 1 is the maximum; inconclusive means response in the unintended direction; inactive means score below 0.9.

What follows are compounds tested against human Phosphatase and Tensin Homolog (PTEN), PTEN (gene 5728) (UniProt P60484) (assay: NVS_ENZ_hPTEN: NovaScreen (NVS) Enzymatic Assay for human Phosphatase and Tensin Homolog (PTEN) (AID 2283203)).
human Phosphatase and Tensin Homolog (PTEN), PTEN (gene 5728), sequence (P60484 whole entry, looked up): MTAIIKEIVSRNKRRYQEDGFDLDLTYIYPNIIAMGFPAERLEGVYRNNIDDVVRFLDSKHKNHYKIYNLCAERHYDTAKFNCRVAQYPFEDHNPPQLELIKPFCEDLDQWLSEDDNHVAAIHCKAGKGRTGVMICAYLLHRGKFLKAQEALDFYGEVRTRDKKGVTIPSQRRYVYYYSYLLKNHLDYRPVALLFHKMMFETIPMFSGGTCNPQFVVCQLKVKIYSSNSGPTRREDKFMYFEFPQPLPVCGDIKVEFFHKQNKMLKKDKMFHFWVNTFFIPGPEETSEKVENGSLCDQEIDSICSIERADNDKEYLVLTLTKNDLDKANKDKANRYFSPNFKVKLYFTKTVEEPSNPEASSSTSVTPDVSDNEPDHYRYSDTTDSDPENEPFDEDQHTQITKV
Description: NVS_ENZ_hPTEN is a biochemical, single-readout assay that uses extracted gene-proteins in a cell-free assay. Measurements were taken 1 hour after chemical dosing in a 384-well plate.NVS_ENZ_hPTEN is one of one assay component(s) measured or calculated from the NVS_ENZ_hPTEN assay. It is designed to make measurements of enzyme activity, a form of enzyme reporter, as detected with fluorescence intensity signals by Fluorescence and electrophoretic mobility shift technology.Data from the assay component NVS_ENZ_hPTEN was analyzed into 1 assay endpoint. This assay endpoint, NVS_ENZ_hPTEN, was analyzed in the positive analysis fitting direction relative to DMSO as the negative control and baseline of activity. Using a type of enzyme reporter, loss-of-signal activity can be used to understand changes in the enzymatic activity as they relate to the gene PTEN. Furthermore, this assay endpoint can be referred to as a primary readout, because this assay has produced multiple assay endpoints where this one serves a enzymatic activity function. To generalize the intended target to other relatable targets, this assay endpoint is annotated to the phosphatase intended target family, where the subfamily is dual-specific phosphatase.
Binding assays used specific radioligands (tritiated, iodinated) with non-radioactive competitive displacement ligands in agonist or antagonist protocols (as indicated) and various reference compounds and inhibitors to titrate specific binding to receptors and transporters. Most enzyme assays (CYPs, kinases, phosphatases, proteases, HDACs) used recombinant protein and specific substrates (fluorescence mostly, some colorimetric and radioactive) and inhibitors, followed by a biochemical separation of substrate and product. All assays for the biochemical HTS were initially run in duplicate at a single concentration (10 uM for CYP450 assays and 25 uM for all others). […] Each assay was run with positive and negative controls, and concurrent controls on every plate. The follow-up (secondary) screen tested active chemical-pairs in concentration series, as well as a few additional assays not tested in the primary screen, some selected negative inactives, and several cases re-run in the concentration series for confirmatory purposes.
`COP(=S)(OC)Oc1cc(Cl)c(Cl)cc1Cl` was tested, and the outcome was “inactive”.
For `N#CCc1ccc(Cl)cc1`, the AC50 was 1.32 µM (active).
For `CN(CCCC(=O)c1cccnc1)N=O`, the AC50 was 0.00229 µM (active).
For `COC[C@H](C)N(C(=O)CCl)c1c(C)csc1C`, the outcome was “inactive”.
`O=C(c1ccccc1)C(Cl)Cl` was tested, and the AC50 was 14.1 µM (active).

These compounds were tested against human Protein Tyrosine Phosphatase Non-receptor Type 9 (PTPN9), PTPN9 (gene 5780) (UniProt P43378) (assay: NVS_ENZ_hPTPN9: NovaScreen (NVS) Enzymatic Assay for human Protein Tyrosine Phosphatase Non-receptor Type 9 (PTPN9) (AID 2283209)).
human Protein Tyrosine Phosphatase Non-receptor Type 9 (PTPN9), PTPN9 (gene 5780), sequence (P43378 whole entry, looked up): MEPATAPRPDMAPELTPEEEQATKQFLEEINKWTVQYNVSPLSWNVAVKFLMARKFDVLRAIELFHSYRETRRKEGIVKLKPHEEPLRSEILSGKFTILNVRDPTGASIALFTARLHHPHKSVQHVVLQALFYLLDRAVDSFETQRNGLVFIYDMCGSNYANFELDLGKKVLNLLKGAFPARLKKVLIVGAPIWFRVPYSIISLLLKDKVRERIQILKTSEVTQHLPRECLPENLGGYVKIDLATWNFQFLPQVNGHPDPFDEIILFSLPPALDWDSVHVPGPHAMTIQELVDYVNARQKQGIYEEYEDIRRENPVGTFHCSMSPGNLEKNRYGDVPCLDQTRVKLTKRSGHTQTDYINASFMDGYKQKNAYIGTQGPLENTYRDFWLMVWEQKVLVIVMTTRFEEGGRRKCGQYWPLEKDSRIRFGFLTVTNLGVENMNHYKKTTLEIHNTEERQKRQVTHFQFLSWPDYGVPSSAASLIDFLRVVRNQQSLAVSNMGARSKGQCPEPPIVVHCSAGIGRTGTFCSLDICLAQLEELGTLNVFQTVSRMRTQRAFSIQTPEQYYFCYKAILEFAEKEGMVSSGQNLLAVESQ
Summary of the method: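 Sf9-expressed enzyme in a cell-free assay, fluorescence read 1.33 h after dosing with mobility-shift separation of substrate and product. Tested at 25 uM in duplicate, then up to 50 uM; signal loss versus DMSO.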
With `COc1cc(-c2ccc(N)c(OC)c2)ccc1N` the AC50 was 40.1 µM (active).
For `CC(=O)[O][Hg][c]1ccccc1`, the AC50 was 17 µM (active).
In the case of `CC(C)(C)CC(C)(C)c1ccc(O)cc1`, the outcome is reported as “inactive”.

These compounds were tested against human Protein Tyrosine Phosphatase Non-receptor Type 6 (PTPN6), PTPN6 (gene 5777) (UniProt P29350) (assay: NVS_ENZ_hPTPN6: NovaScreen (NVS) Enzymatic Assay for human Protein Tyrosine Phosphatase Non-receptor Type 6 (PTPN6) (AID 2283210)).
human Protein Tyrosine Phosphatase Non-receptor Type 6 (PTPN6), PTPN6 (gene 5777), sequence (P29350 whole entry, looked up): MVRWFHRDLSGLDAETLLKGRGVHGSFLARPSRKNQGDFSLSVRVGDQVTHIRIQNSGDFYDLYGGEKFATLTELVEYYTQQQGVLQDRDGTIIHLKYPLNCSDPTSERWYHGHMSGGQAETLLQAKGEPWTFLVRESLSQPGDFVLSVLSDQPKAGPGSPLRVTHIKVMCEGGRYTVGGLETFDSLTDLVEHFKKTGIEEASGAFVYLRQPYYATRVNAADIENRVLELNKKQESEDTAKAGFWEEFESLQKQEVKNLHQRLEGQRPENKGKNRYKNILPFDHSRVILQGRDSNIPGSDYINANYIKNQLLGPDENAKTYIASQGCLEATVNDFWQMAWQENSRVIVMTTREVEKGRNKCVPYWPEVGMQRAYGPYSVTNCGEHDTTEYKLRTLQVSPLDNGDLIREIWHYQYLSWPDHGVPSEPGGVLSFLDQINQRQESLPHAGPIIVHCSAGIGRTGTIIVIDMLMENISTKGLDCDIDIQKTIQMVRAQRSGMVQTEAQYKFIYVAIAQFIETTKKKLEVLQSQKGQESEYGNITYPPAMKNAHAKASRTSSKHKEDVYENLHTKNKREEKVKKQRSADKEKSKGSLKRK
Summary of the method: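 Cell-free assay with recombinant PTPN6 expressed in SF9 cells, fluorescent substrate, product separated from substrate by electrophoretic mobility shift; read 1.33 hours after dosing. Primary screen in duplicate at 25 uM, actives retested in concentration series; DMSO baseline.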
In the case of `O=C(O)C(Cl)(Cl)Cl`, the outcome is reported as “inactive”.
`CCOP(=S)(OCC)Oc1nc(Cl)c(Cl)cc1Cl` was tested, and the outcome was “inactive”.
For `Cn1sc(Cl)cc1=O`, the outcome was “inactive”.
In the case of `CCOP(=S)(OCC)SCSP(=S)(OCC)OCC`, the outcome is reported as “inactive”.
